Experimental data taken from PubChem BioAssay AID588742 (Southern Research Specialized Biocontainment Screening …, 2011).
The campaign covered roughly 1,800 compounds. About 410 (23%) were called active. No rule for the calls is given here. The list is a sample of the results. Entries with a potency or affinity are not part of this list.

assay: viability of Vero cells under compound – cytotoxicity control for flavivirus capping enzyme inhibitors (AID 588742); conditions: cytotoxicity counter-screen; series mostly up to 40 µM

| Structure (SMILES) | outcome |
| --- | --- |
| COc1ccc(-c2csc(/C(C#N)=C(\O)CSc3nccn3C)n2)cc1OC | inactive |
| CCOc1ccc(C(c2c(O)nc(SC)n(C)c2=O)c2c(O)nc(SC)n(C)c2=O)cc1 | inactive |
| COC(=O)C1=C(C(=O)OC)C(c2cc(Br)ccc2O)c2sc(=O)[nH]c2S1 (configuration not stated) | inactive |
| Cc1ccc(-c2c(C(=O)N/N=C/c3ccncc3)nnn2-c2nonc2N)cc1 | inactive |
| COc1ccc(Cc2c(O)nc(SC)n(C(C)=O)c2=O)cc1 | inactive |
| O=C(O)CN1C(=O)/C(=C\c2cccc(OCc3ccccc3)c2)SC1=S | inactive |
| O=C(CC(c1ccccc1)c1ccccc1O)N1CCCC1 (configuration not stated) | inactive |
| O=C(O)c1ccc2c(c1Nc1ccccc1)C(=O)c1ccccc1C2=O | inactive |
| Cc1sc(C(C2C(=O)CC(C)(C)CC2=O)C2C(=O)CC(C)(C)CC2=O)cc1[N+](=O)[O-] | inactive |
| O=C(O)c1cccc(NS(=O)(=O)c2ccc(-c3ccc(S(=O)(=O)Nc4cccc(C(=O)O)c4)cc3)cc2)c1 | inactive |
| CCc1ccc(S(=O)(=O)ON2C(=O)c3ccccc3C2=O)cc1 | inactive |
| O=C(c1ccccc1NS(=O)(=O)c1ccc([N+](=O)[O-])cc1[N+](=O)[O-])N1O[C@@H]2C=C[C@H]1C2 | inactive |
| CCOc1ccc2c(c1)n([O-])c1c([n+]2=O)CCCC1 | inactive |
| COc1cc(C(=O)NC(C(=O)Nc2cccc(C(C)=O)c2)C(C)C)cc(OC)c1OC (configuration not stated) | inactive |
| Cc1nn(CCc2nc(-c3ccco3)cs2)c2[nH]c(=O)cc(C(F)(F)F)c12 | inactive |
| C/C(=N\Nc1cccc(C(=O)O)c1)c1ccc(Cl)s1 | inactive |
| COC1=C(Br)C(=O)c2ncccc2C1=O | inactive |
| CC(C)c1ccc(NC(=O)COC(=O)CSc2nnc(N)s2)cc1 | inactive |
| CC(/C=C1\SC(=S)N(c2ccc(C(=O)O)cc2)C1=O)=C\c1ccccc1 | inactive |
| CN(C)c1cc(N/N=C\c2ccccc2)nc(N(C)C)n1 | inactive |
| COc1ccc(OC)c2c(C)cc(N3CCCCCC3)nc12 | inactive |
| O=C(O)CN1C(=O)/C(=C\c2cc(Br)ccc2OCc2ccccc2F)SC1=S | inactive |
| COc1cccc(CNC(=O)c2cccnc2Sc2ccc(C)cc2C)c1 | inactive |
| O=C(CCN1C(=O)S/C(=C\c2ccccc2)C1=O)Nc1ccc(S(=O)(=O)Nc2nccs2)cc1 | inactive |
| CCS(=O)(=O)c1nc(S(=O)(=O)c2ccc(Cl)cc2)c(NCCCN2CCCC2=O)s1 | inactive |

| Structure (SMILES) | outcome |
| --- | --- |
| [O-][n+]1c2ccccc2[n+]([O-])c2cc(O)ccc21 | inactive |
| CC(C)c1cccc(-c2ccc3c(c2)S(=O)(=O)c2cccc(C(=O)O)c2C3=O)c1 | inactive |
| COc1cc(/C=N/NC(=S)N/N=C/c2cc(OC)c(OC)c(OC)c2)cc(OC)c1OC | inactive |
| CN(C)c1ccc(N=Nc2ccc(S(=O)(=O)O)cc2)c2ccccc12 | inactive |
| CC(=O)NC(CC(=O)OCC(=O)Nc1cc(S(=O)(=O)N2CCCCC2)ccc1C)c1ccccc1 (configuration not stated) | inactive |
| C#CCOc1ccc(/C=C2/C(=O)ON=C2C)cc1Br | inactive |
| Cc1cc(C)c(S(=O)(=O)ON2C(=O)c3ccccc3C2=O)cc1C | inactive |
| Cc1ccc(C)c(S(=O)(=O)/N=C2\C=C(NS(=O)(=O)c3ccccc3)C(=O)c3ccccc32)c1 | inactive |
| O=C(OCCCN=C1NS(=O)(=O)c2ccccc21)c1ccc(F)cc1 | inactive |
| COc1cc(C2C(C#N)=C(N)OC3=C2C(=O)CC(C)(C)C3)cc([N+](=O)[O-])c1O (configuration not stated) | inactive |
| O=C(NN=Cc1cc(Br)c(O)c(Br)c1)c1ccccc1NS(=O)(=O)c1cccs1 | inactive |
| CN(C)c1ccc(NC(=O)c2ccc(Cn3cc([N+](=O)[O-])cn3)cc2)cc1 | inactive |
| C/C(CCc1oc2c(Br)cc(Br)cc2c1-c1ccc(C)o1)=N\O | inactive |
| CC(=O)OCCNc1cc(SCc2ccco2)c2nonc2c1[N+](=O)[O-] | inactive |
| CN(c1ccccc1)c1ccc(/C=C(/CCC(=O)O)c2nc3ccccc3s2)cc1[N+](=O)[O-] | inactive |
| CCCC(=O)OCCNc1cc(SCc2ccco2)c2nonc2c1[N+](=O)[O-] | inactive |
| CC(=O)OCCCNc1cc(SCc2ccco2)c2nonc2c1[N+](=O)[O-] | inactive |
| COc1cc(/C=C2\C(=O)N(c3ccc(NC(C)=O)cc3)N=C2c2ccccc2)ccc1O | inactive |
| CCOc1ccc(N2C(=O)C(Cl)=C(Nc3ccccc3O)C2=O)cc1 | inactive |
| C=CCOc1c(Br)cc(/C=C2/C(=O)ON=C2C)cc1OC | inactive |
| Cc1cc(C2C(=O)CC(=O)CC2c2ccccc2)on1 (configuration not stated) | inactive |
| COc1cc(/C=C2/C(=N)N3C(c4ccccc4)=CSC3=NC2=O)ccc1OCC(=O)O | inactive |
| CCc1ccc(N=C2NC(=O)/C(=C/c3cc(Br)c(OCC(=O)O)c(OC)c3)S2)cc1 | inactive |
| O=C1/C(=C/c2cccs2)SC(=S)N1NS(=O)(=O)c1ccccc1 | inactive |
| CCCOC(=O)c1c(-c2ccc(C)cc2C)csc1NC(=O)C1C2CCC(O2)C1C(=O)O (configuration not stated) | inactive |

| Structure (SMILES) | outcome |
| --- | --- |
| COc1cccc(-c2[nH]nc3c2C(c2ccoc2)C(C#N)=C(N)O3)c1 (configuration not stated) | inactive |
| O=S(=O)(O)c1cc2onnc2c2ccccc12 | inactive |
| CC1CC(=O)C(C(C2=C(O)CC(C)CC2=O)c2ccccc2)=C(O)C1 (configuration not stated) | inactive |
| Cc1[nH][nH]c(=O)c1C(c1ccc(-c2cccc(Cl)c2)o1)c1c(C)[nH][nH]c1=O | inactive |
| Cc1[nH][nH]c(=O)c1C(c1ccc(-c2ccc(Cl)c(C(=O)O)c2)o1)c1c(C)[nH][nH]c1=O | inactive |
| Cc1[nH]n(-c2ncc(-c3ccccc3)s2)c(=O)c1C(c1ccc(Br)cc1)C(C#N)C#N (configuration not stated) | inactive |
| O=C(O)c1cc([N+](=O)[O-])c(Nc2cccc3ccccc23)c([N+](=O)[O-])c1 | inactive |
| O=C1Nc2ccc(F)cc2C12Nc1ccccc1-c1nnc(SCc3ccccc3Cl)nc1O2 (configuration not stated) | inactive |
| CCc1ccc([C@@H]2CC=C(C(=O)O)[C@H](c3ccc(Cl)cc3)N2S(=O)(=O)c2ccc(C)cc2)cc1 | inactive |
| O=C(O)[C@H](Cc1ccccc1)N1C(=O)c2c(Cl)c(Cl)c(Cl)c(Cl)c2C1=O | inactive |
| Cc1cc(C)c2nc(N3C(=O)C(O)=C(C(=O)c4ccco4)C3c3cccc(O)c3)sc2c1 (configuration not stated) | inactive |
| COc1ccc(CNC(=O)CCCC2=NS(=O)(=O)c3ccccc3N2)cc1 | inactive |
| Cc1[nH]n(-c2ccccc2)c(=O)c1C(c1ccccc1[N+](=O)[O-])C(C#N)C#N (configuration not stated) | inactive |
| O=C1CCC/C1=C/Nc1ccc2c(c1)OCO2 | inactive |
| N#Cc1c2c(c(-c3ccco3)[nH]c1=O)CCCC2 | inactive |
| Cn1c(=O)c([N+](=O)[O-])c(Oc2ccccc2)c2ccccc21 | inactive |
| O=Nc1c(O)ccc2cc(S(=O)(=O)O)ccc12 | inactive |
| COC(=O)c1cc(C(=O)OC)cc(N2C(=O)CC(NNC(=O)c3ccccc3Cl)C2=O)c1 (configuration not stated) | inactive |
| O=C(O)/C=C/C(=O)Nc1ccc(C2(c3ccc(NC(=O)/C=C/C(=O)O)cc3)c3ccccc3-c3ccccc32)cc1 | inactive |
| CCCn1nc(NS(=O)(=O)c2cccc3nonc23)c2cc3cccc(C)c3nc21 | inactive |
| Cc1ccc(/C=C2\SC(=S)N(NS(=O)(=O)c3ccc(C)cc3)C2=O)cc1 | inactive |
| Cc1ccc(-c2nnc(Nc3ccc(CC(N)=O)cc3)c3ccccc23)cc1S(N)(=O)=O | inactive |
| Cc1nc(Nc2ccc(C(=O)O)cc2)nc(Nc2ccc(C(=O)O)cc2)c1[N+](=O)[O-] | inactive |
| CC1=CC(=O)C(Sc2ccc(C)cc2)=CC1=O | inactive |
| O=C(CCN1C(=O)/C(=C/c2ccc3c(c2)OCO3)SC1=S)Nc1cccc(C(=O)O)c1 | inactive |

| Structure (SMILES) | outcome |
| --- | --- |
| COc1ccc2nc(N3CCC(O)CC3)c(C#N)cc2c1 | inactive |
| CCOC(=O)c1c(=O)n(O)c2ccc(C)cc2[n+]1[O-] | inactive |
| COc1ccc(/C=C2\C(=O)ON=C2c2ccccc2)cc1OC | inactive |
| Cc1ccc(-c2ccc(/C=C3\C(=O)ON=C3c3ccccc3)o2)c([N+](=O)[O-])c1 | inactive |
| COc1cccc(/C=C2/C(=O)NN(c3ccc(C)c(C)c3)C2=O)c1 | inactive |
| CCOc1cc(/C=N/N=C2/NC(=O)C(CC(=O)O)S2)ccc1OCc1ccc(Cl)cc1 (configuration not stated) | inactive |
| Cn1cc([N+](=O)[O-])c(C(=O)N(Cc2ccccc2)Cc2ccccc2)n1 | inactive |
| COc1ccc(Br)cc1/C=C/C(=O)NC(=S)Nc1ccc(Cl)c(C(=O)O)c1 | inactive |
| CNc1ccc(Br)cc(C(=O)/C=C/c2cccc(OC)c2OC)c1=O | inactive |
| CC1(C)CC(=O)C(C(C2=C(O)CC(C)(C)CC2=O)c2ccc(O)c([N+](=O)[O-])c2)=C(O)C1 | inactive |
| O=C(O)/C(=C\c1c(C(=O)O)[nH]c2cc(Cl)cc(Cl)c12)c1ccccc1 | inactive |
| Oc1c(Br)cc(/C=N/n2c(-c3ccccc3)n[nH]c2=S)cc1Br | inactive |
| CCOCCCNC(=O)CC1Oc2ccc(C)cc2NC1=O (configuration not stated) | inactive |
| Cc1ccc(CC(CC(=O)Nc2cccc(C(F)(F)F)c2)C(=O)O)cc1 (configuration not stated) | inactive |
| O=C1CCCC/C1=C/Nc1ccc2c(c1)OCO2 | inactive |
| COC(=O)CC1=NN(c2ccccc2)C(=O)/C1=C\c1ccc(OC)cc1 | inactive |
| CC(=O)Oc1ccc(/C=C2/C(=O)N(c3ccccc3)N=C2C)cc1 | inactive |
| Cc1ccc(C2C(C#N)=C(N)Oc3nc(-c4ccccc4)[nH]c32)o1 (configuration not stated) | inactive |
| O=C1C(Cl)=C(NCCc2ccccc2)C(=O)c2ccccc21 | inactive |
| COc1cccc(/C=C2\SC(=S)N(C(C(=O)O)c3ccccc3)C2=O)c1OC (configuration not stated) | inactive |
| COc1cc2c3c(c1)-c1c(sn(-c4cc(OC)ccc4OC)c1=S)C(C)(C)N3C(=O)C2=O | inactive |
| C#CCOc1c(Br)cc(/C=C2/C(=O)ON=C2C)cc1OCC | inactive |
